Hits are enriched below; roughly 12% of the tested compounds scored in any of these assays.
Sfp inh = blocks B. subtilis Sfp PPTase activity. Q9F4F7. Biochemical Sfp PPTase activity, qHTS. Potency, µM, for the others: largest response in the series, negative = inhibition, usual class: inhibitors. 310,000 tested, 3.5% active. AID 1490;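 also: the enzyme is Sfp with the accession as filed and its product quenches rhodamine fluorescence; 0% = enzyme reaction without inhibitor and -100% = no enzyme wells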
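Sfp 15 nM + cpd, 15 min RT; start w/ rhodamine-CoA 5 uM, BHQ-2-YbbR 12.5 uM (final); 50 mM Hepes pH 7.6, 10 mM MgCl2, 0.01% NP-40, 0.01% BSA; read 525/598 nm at 0 and 30 min.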
HP1b chromo inh = HP1-beta chromodomain-methylated histone interaction inhibition. P83916. AlphaScreen HP1-beta / biotin-H3K9me3 peptide binding. Potency, µM (doses to about 114 µM), without a hit: at the top dose activity change, negative = inhibition, hits mostly inhibitors. 390,000 tested, 0.56% active. AID 540317; also: nearly all actives have a fitted effect of over 70% in size
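AlphaScreen: HP1-beta (50 nM) preformed 30 min with biotin-H3(1-18)K9me3 peptide (50 nM) in PBS pH 7.4, 0.01% Tween-20. Compound added for 30 min at RT, then streptavidin donor/nickel chelate acceptor beads (10 ug/mL) for 30 min.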
BAZ2B block = blocks human BAZ2B; Q9UIF8; AlphaScreen BAZ2B-H3K14Ac peptide displacement; Potency, µM (series often up to 114 µM), for the others: at the top dose activity change, negative = inhibition, usual class: inhibitors; 360,000 tested, 4.4% active; AID 504333; also: % is scaled to controls: 0 for no effect and ±100 for the full control effect; nearly all actives have a fitted effect of over 60% in size
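Complex of BAZ2B and biotin-H3K14Ac (50 nM apiece) forms over 30 min at RT, then faces library compounds up to 110 uM for another 30 min; AlphaScreen beads added, 20 min dark incubation, luminescence read.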
TDP1 block = blocks human tyrosyl-DNA phosphodiesterase 1. Q9NUW8. recombinant TDP1, AlphaScreen DNA substrate cleavage. Potency, µM (series often up to 130 µM), inactives show at the highest dose activity change, negative = inhibition, usual class: inhibitors. 350,000 tested, 0.28% active. AID 485290; also: % is scaled to controls: 0 for no effect and ±100 for the full control effect; nearly all actives have a fitted effect of over 40% in size
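Recombinant E. coli-expressed Tdp1 (1 nM) preincubated with compound 15 min at RT, then 5'-biotin/3'-phosphotyrosine-FITC DNA substrate (15 nM) added for 5 min. AlphaScreen beads (10 ug/ml) added, 10 min RT; tyrosine-FITC cleavage read as signal loss.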
JMJD2A Tudor inh = blocks the human JMJD2A Tudor domain | O75164 | AlphaScreen JMJD2A-Tudor / H3K4me3 peptide binding | Potency, µM (highest dose often 114 µM), without a hit: top-dose activity change, negative = inhibition, hits mostly inhibitors | 390,000 tested, 4.4% active | AID 504339; also: % is scaled to controls: 0 for no effect and ±100 for the full control effect; nearly all actives have a fitted effect of over 50% in size
Target sequence (O75164 whole entry, looked up, the tested form may be a part): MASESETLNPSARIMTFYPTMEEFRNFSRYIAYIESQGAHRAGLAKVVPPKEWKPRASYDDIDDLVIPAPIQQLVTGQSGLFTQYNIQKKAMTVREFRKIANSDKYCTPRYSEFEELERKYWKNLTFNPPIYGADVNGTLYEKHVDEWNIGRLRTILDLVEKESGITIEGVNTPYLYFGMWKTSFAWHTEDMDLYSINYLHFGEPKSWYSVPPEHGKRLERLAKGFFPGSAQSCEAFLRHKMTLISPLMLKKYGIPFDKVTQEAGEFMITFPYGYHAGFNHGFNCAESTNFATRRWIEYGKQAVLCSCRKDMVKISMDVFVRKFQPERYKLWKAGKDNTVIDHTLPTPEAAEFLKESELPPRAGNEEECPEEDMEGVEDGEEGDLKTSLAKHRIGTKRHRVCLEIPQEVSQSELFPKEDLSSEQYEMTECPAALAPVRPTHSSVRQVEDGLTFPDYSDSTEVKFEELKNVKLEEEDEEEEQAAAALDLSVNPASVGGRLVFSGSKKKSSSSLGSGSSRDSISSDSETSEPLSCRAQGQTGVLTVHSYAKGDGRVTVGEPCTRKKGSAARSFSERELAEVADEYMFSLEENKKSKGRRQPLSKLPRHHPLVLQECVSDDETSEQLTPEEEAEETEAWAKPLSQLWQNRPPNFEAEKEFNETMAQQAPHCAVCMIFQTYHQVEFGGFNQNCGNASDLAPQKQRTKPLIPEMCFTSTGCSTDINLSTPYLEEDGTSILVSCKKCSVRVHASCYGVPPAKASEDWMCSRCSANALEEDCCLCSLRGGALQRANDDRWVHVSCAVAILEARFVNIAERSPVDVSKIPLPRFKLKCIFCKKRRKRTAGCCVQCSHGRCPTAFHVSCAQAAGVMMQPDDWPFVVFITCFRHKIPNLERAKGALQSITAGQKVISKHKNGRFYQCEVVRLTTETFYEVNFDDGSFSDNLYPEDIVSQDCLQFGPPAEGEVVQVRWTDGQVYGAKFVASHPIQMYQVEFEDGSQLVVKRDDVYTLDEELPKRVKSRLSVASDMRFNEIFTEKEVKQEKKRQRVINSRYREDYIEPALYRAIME
G9a inh = G9a (human) methyltransferase inhibition. AID 504332. Q96KQ7. Potency, µM (doses to about 102 µM), for inactives: at the top dose activity, negative = inhibition, actives largely listed as inhibitors. 350,000 tested, 8.8% active. G9a H3K9 monomethylation, AlphaScreen, 2 h; also: % is scaled to controls: 0 for no effect and ±100 for the full control effect; nearly all actives have a fitted effect of over 75% in size
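AlphaScreen detection with an anti-monomethyl H3K9 antibody quantified product after a 2 h room-temperature reaction containing 500 nM biotinylated H3K9 peptide, 20 µM SAM and 20 nM enzyme, which had been preincubated 15 min with compound.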
* marks the source's active call; other numbers are inactive results; [ ] = dose if it differs, or a comment. Calls follow the shape of the dose curve; as a rule, active = well fitted curve in the direction sought with a large enough effect; inconclusive = small, poorly fitted or top-dose-only effect, or another doubt; inactive = no such curve, though single readings can be large; an effect the other way counts as inactive or inconclusive. Potency is read from the fitted curve at half-maximal effect.

How did Cc1onc(-c2ccccc2)c1-c1csc(COc2ccccc2)n1 do in these assays?
Sfp inh: -7%; HP1b chromo inh: 198%; BAZ2B block: 87%; JMJD2A Tudor inh: 152%; G9a inh: 429%

How did [O-][N+]1=C(c2cccs2)CN(O)C1 do in these assays?
Sfp inh: 17%; HP1b chromo inh: 22%; BAZ2B block: inconclusive; TDP1 block: 5%; JMJD2A Tudor inh: -14%; G9a inh: 15%

Results for COCCn1c(=S)[nH]c2sc3c(c2c1=O)CCCC3 ?
Sfp inh: -27%; HP1b chromo inh: 31%; BAZ2B block: 0%; TDP1 block: 3%; JMJD2A Tudor inh: -14%; G9a inh: 7.9µM*

What do the screens show for `CN1CCN(C(=O)C2CCCN(S(=O)(=O)c3ccc(Cl)cc3)C2)CC1` (configuration not stated)?
Sfp inh: -25%; HP1b chromo inh: inconclusive; BAZ2B block: 50µM*; TDP1 block: 0%; JMJD2A Tudor inh: 0.71µM*; G9a inh: 10µM*

How did COc1ccc(NC(=O)C(NCC(C)C)c2ccccc2)cc1Cl (configuration not stated) do in these assays?
Sfp inh: 50µM*; HP1b chromo inh: 16µM*; BAZ2B block: 40µM*; TDP1 block: inconclusive; JMJD2A Tudor inh: 4.5µM*; G9a inh: 50µM*

What do the screens show for `S=c1[nH]nc(-c2cccs2)n1/N=C/c1cn(-c2ccccc2)nc1-c1ccccc1`?
Sfp inh: -1%; HP1b chromo inh: inconclusive; BAZ2B block: inconclusive; JMJD2A Tudor inh: inconclusive; G9a inh: 12%[59 µM]

What do the screens show for `CC(=O)Nc1ccc(C2=NN(C)C(=NCc3ccccc3)SC2)cc1`?
Sfp inh: -15%; HP1b chromo inh: -11%; TDP1 block: 0%; JMJD2A Tudor inh: 45µM*; G9a inh: inconclusive

How did CC(C)C[C@@H](N)C(=O)O do in these assays?
Sfp inh: -7%; TDP1 block: -4%; G9a inh: 37%[59 µM]

What do the screens show for `CCOC(=O)c1c(NC(=O)/C=C/C(=O)O)sc(C)c1-c1ccc(F)cc1`?
Sfp inh: 50µM*; HP1b chromo inh: 0%; BAZ2B block: -13%; JMJD2A Tudor inh: -18%; G9a inh: -36%

Results for Cc1ccc(CCNC(=O)C2CCCN(C(=O)c3cc4sccc4n3C)C2)cc1 (configuration not stated) ?
Sfp inh: 11%; HP1b chromo inh: -8%; BAZ2B block: -7%; TDP1 block: 5%; JMJD2A Tudor inh: -36%; G9a inh: 14%[12.7 µM]

Results for C=CCn1c(-c2ccc(OC)c(OC)c2)cs/c1=N\c1ccccn1 ?
Sfp inh: 18µM*; HP1b chromo inh: inconclusive; BAZ2B block: inconclusive; TDP1 block: 8%; JMJD2A Tudor inh: -27%[11.4 µM]; G9a inh: 3.5µM*

How did C=CCSc1nc2sc3c(c2c(=O)n1-c1ccc(C)cc1)CCN(C)C3 do in these assays?
Sfp inh: -1%; HP1b chromo inh: 19%; BAZ2B block: -12%; JMJD2A Tudor inh: -19%; G9a inh: inconclusive

What do the screens show for `COc1cccc(COC(=O)C2CC(=O)N(Cc3ccco3)C2)c1OC` (configuration not stated)?
Sfp inh: -5%; HP1b chromo inh: 22%; BAZ2B block: -12%; TDP1 block: 2%; JMJD2A Tudor inh: -15%

Results for CCCCn1c(=O)nc2n(-c3ccc(C)cc3)c3ccccc3cc-2c1=O ?
Sfp inh: -18%; BAZ2B block: 5%; TDP1 block: 2%; JMJD2A Tudor inh: -5%; G9a inh: 18%

Results for Cc1ccc(N(CC(=O)Nc2ccc(C)c(F)c2)S(=O)(=O)c2c(C)n[nH]c2C)cc1 ?
HP1b chromo inh: 36%; TDP1 block: 2%; JMJD2A Tudor inh: -15%; G9a inh: 3%[59 µM]

Results for O=C(O)c1cc(N2CCCCC2)ccn1 ?
HP1b chromo inh: 29%; JMJD2A Tudor inh: 1.6µM*

How did Cn1cc(SCC(=O)Nc2ccc3c(c2)OCO3)c2ccccc21 do in these assays?
Sfp inh: inconclusive; HP1b chromo inh: 17%; BAZ2B block: 13%; TDP1 block: 8%; JMJD2A Tudor inh: -32%; G9a inh: 25µM*

What do the screens show for `Cc1cccc(CNc2cc(-c3ccoc3)ncn2)c1`?
Sfp inh: 14µM*; TDP1 block: -7%[56.1 µM]

What do the screens show for `Cc1[nH]n2c(=O)cc(-c3ccc([N+](=O)[O-])cc3)nc2c1-c1ccccc1`?
HP1b chromo inh: -57%; JMJD2A Tudor inh: 50µM*

Results for CCOc1ccc(-c2cc(NC(=O)Nc3cccc(C(C)=O)c3)c(C(=O)OC)s2)cc1 ?
HP1b chromo inh: 46%; BAZ2B block: -3%; TDP1 block: -3%; JMJD2A Tudor inh: -11%; G9a inh: 12%[59 µM]

How did Cc1ccccc1OCCn1c(=S)[nH]c2ccccc21 do in these assays?
Sfp inh: -17%; HP1b chromo inh: 29%; BAZ2B block: -31%; TDP1 block: 4%; JMJD2A Tudor inh: -31%; G9a inh: 40µM*

Results for CCC(C)NCCCOc1c(C)cc(C)cc1Br (configuration not stated) ?
Sfp inh: inconclusive; HP1b chromo inh: -36%; BAZ2B block: 79µM*; TDP1 block: 0%; JMJD2A Tudor inh: inconclusive; G9a inh: 8.9µM*

Results for N#Cc1cccc(NC(=O)N2CCCC3(CCN(C(=O)c4cnccn4)CC3)C2)c1 ?
Sfp inh: 8%; G9a inh: -3%[12.7 µM]

How did O=C(O)c1ccc(N2CC3CC(C2)c2cccc(=O)n2C3)c(NC(=S)Nc2ccc(Br)cc2)c1 (configuration not stated) do in these assays?
Sfp inh: 56µM*; HP1b chromo inh: -23%; BAZ2B block: 2%; TDP1 block: -11%; JMJD2A Tudor inh: -21%; G9a inh: 32µM*

Results for Cc1ccc(NCC(O)C(O)C(O)CO)c(N=Nc2ccccc2)c1C (configuration not stated) ?
Sfp inh: 2%; HP1b chromo inh: inconclusive; BAZ2B block: 11µM*; JMJD2A Tudor inh: inconclusive; G9a inh: -45%[12.7 µM]

Results for CC1CN(Cc2ccccc2)c2nc3c(c(=O)[nH]c(=O)n3C)n2C1 (configuration not stated) ?
Sfp inh: 13%; HP1b chromo inh: -3%; BAZ2B block: -36%; TDP1 block: 1%; JMJD2A Tudor inh: -17%; G9a inh: -28%

What do the screens show for `C[C@H]1Cc2c(COc3ccccc3)nc3c(c2CO1)CN(S(=O)(=O)c1ccc(C#N)cc1)CC3`?
Sfp inh: 8%; TDP1 block: 7%[12.3 µM]

High-throughput results deposited in PubChem by National Center for Advancing Translational Sciences (NCATS).
